Measurements from the supplement of paper PMC6555819.

Assays:
Experiment in all cases: PBM binding z-score (relative to random genomic background probes); higher = stronger binding; sequences stand for … in GC…GCGATTGACAGCGTAGAATGAAGG
[1] = tested on: RARb homodimer (NR concentration 270 nM)
In short: (§1)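 Binding buffer was PBS pH 7.4 with 2% milk, 0.02% Triton X-100, 1 mM DTT, 0.2 mg/mL BSA and 0.4 mg/ml salmon testes DNA. In it, ligand-free nuclear receptor dimers were incubated 1 h on custom Agilent 4×180K protein-binding microarrays carrying double-stranded probes. Antibodies against each partner (one per run) detected binding, and z-scores were calculated against random background probes after regression normalization of scanned fluorescence.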

[2] = tested on: RARg:RXRa (NR concentration 270 nM, RXRa partner concentration 90 nM)
In short: as §1

[3] = tested on: RARg homodimer (NR concentration 270 nM)
In short: as §1

[4] = tested on: RXRa DBDmut IVT, anti-RXR (DBD mutation: RXRa K156A/R161A, NR concentration 90 nM)
In short: as §1

[5] = tested on: RXRa homodimer (NR concentration 180 nM)
In short: as §1

[6] = tested on: THRa:RXRa (NR concentration 90 nM, RXRa partner concentration 90 nM)
In short: as §1

[7] = tested on: THRa homodimer (NR concentration 90 nM)
In short: as §1

[8] = tested on: VDR homodimer (NR concentration 270 nM)
In short: as §1

Sequence	PBM binding z-score [1]	PBM binding z-score [2]	PBM binding z-score [3]	PBM binding z-score [4]	PBM binding z-score [5]	PBM binding z-score [6]	PBM binding z-score [7]	PBM binding z-score [8]
ATATGTAGGTTGTCGGGTCATTCAGTTTGCGCAT	2.51	2.24	1.66	1.31	2.44	3.2	3.12	4.2
ACTCGGAAGACAAAGGTCAGAGCTACGCCAGTGA	4.33	4.5	4.21	0.211	4.56	2.57	0.0345	0.445
CAAGCTAGGTCACCGGAAGGTCAAAGTCCGCATG	5.19	8.48	7.81	1.93	6.91	4.5	2.79	3.87
GCGACTGGGGCAAAGCCGGTTACCATAAGGTTGG	0.363	-0.242	0.26	-0.988	-0.295	0.48	-0.526	-0.688
CAGCCTAGGTCAGGGCCAGCATAGGAGGAACGTT	2.41	2.93	3.78	-0.352	1.57	1.95	0.423	-0.327
AGTATGAGGTTACCAAAGATCAGGGAAACGCTTG	1.09	2.17	1.83	0.98	2.63	2.87	0.98	0.48
ATACCAAGGTGGTCGTGAGGTCGTTGATACTAAC	1.63	1.25	0.566	0.422	1.53	3.02	2.64	3.47
AGAATGAGGTTATTAATATCAGGGAATTGCGGTC	0.652	1.03	0.749	1.73	1.62	2.05	0.737	1.2
TGAATGAGGTGATAAGATCAGGGAACGTTGCAAA	-0.0418	0.599	0.324	-0.998	0.631	1.43	0.185	-0.465
CCGACCGGGGCAAAGGTTACCATACTCAGTACGA	2.34	3.83	2.02	0.0663	4.51	2.47	0.202	0.185
TCTATTAGTTGAAGTGCAACCGACGAGTCCGTTT	0.42	0.379	0.172	1.58	0.754	0.107	0.145	1.83
TGTCAAAGTTCGAAGGTAACGTAAGTATCCACAC	1.02	2.38	1.83	1.74	2.23	1.44	0.0268	0.722
ACAGACAGGTGATGAAGGGAACTCAGGCTATCAT	0.0495	0.231	0.46	-0.425	0.238	0.341	-0.114	-0.128
AATACAGGGTCCCTAGGCCAGAGTAGGTACGAAT	-0.162	0.119	0.25	-0.442	0.211	0.106	-0.229	0.0969
GCTGTTAGGTCAGGTTGGTCAGCTAACGGGTACG	3.34	3.03	4.11	0.92	1.42	2.84	1.69	0.688
TCTTGTAGATCAACAGGAGGTAAAGAAAGATCGA	-0.473	0.0301	-0.00391	0.122	0.423	0.237	-0.482	-0.385
ATCTCTAGGTAACGAGTTCAGTGAAAGAGAGGAC	1.67	1.08	1.07	1.58	1.01	1.97	1.21	4.11
ATCTCTAGGTAAAGATACTTCAGTGAATGCAAAT	-0.416	0.491	0.669	-0.0244	0.385	0.398	0.038	0.371
GCTAGTTGGTCAGTAAAAGGTCACACACCGGTCG	5.15	5.32	4.87	0.715	5.2	3.52	2.08	1.99

Sequence	PBM binding z-score [1]	PBM binding z-score [2]	PBM binding z-score [3]	PBM binding z-score [4]	PBM binding z-score [5]	PBM binding z-score [6]	PBM binding z-score [7]	PBM binding z-score [8]
CGTCCAAGGTCGTAGGAGGTCAGTGAAGACAGAT	4.07	4.63	4.14	2.43	4.36	4.89	1.61	2.85
GCGACTGGGGCATCAGCAGGTTACCAAAACTTAA	1.16	0.879	0.0539	-0.286	0.238	1.19	0.0193	-0.326
GCTAGTTGGTCAGTAAAAGGTCAGACACCGGTCG	4.8	4.68	4.27	0.252	3.55	2.64	0.737	0.607
GATACAGGGTCAGCTAGAGGCCCGAGTATGGAAA	2.47	4.74	3.86	1.21	4.25	2.49	0.0608	0.402
CCAGACAGGTGAAAGGTACCTCAGTCTGGTACGC	0.251	0.666	0.394	-0.333	1.32	0.325	-0.329	-0.438
GGAACGAGGGCAAGTTAATAGCAGAGTTTGATGG	1.35	1.46	2.01	2.29	0.717	1.2	-0.0334	1.6
TGAATGAGGTTATAAGATCAGGGAACGTTGCAAA	0.0745	1.3	0.836	0.756	1.86	1.71	-0.0262	0.362
CCAGACAGGTGAAAAGGTAACTCAGCCTCGATTA	1.49	1.96	0.973	0.272	1.52	0.971	0.514	-0.0428
GCATATAGGTAATGCAAGGTGAAAGTCCGATTGT	0.843	0.513	0.479	0.239	0.519	4.1	0.825	-0.0965
ATCGAAGGGTCGAGGTGAGTATAGAGAAAGGGAA	1.75	2.29	2.48	0.466	2.29	2.17	0.731	0.278
TGAATGACGTTATAAGATCAGGGAACGTTGCAAA	-0.513	0.43	0.292	-0.941	0.24	-0.021	-0.323	-0.203
TCTAGTTGGTCACGGAGGTCACACACGACGGGTA	4.44	4.66	4.79	0.886	4.58	3.61	2.53	3.25
CCTACTGGGCCAAGGTTATTGATCAGTCAAAGCA	0.487	0.504	0.249	-0.428	0.318	0.787	0.234	-0.0593
CTCGAAAGGTCGGTAGAGGTGAGTATACGGATAA	2.52	2.89	2.98	0.197	2.49	4.38	-0.139	0.0872
TCTCGGAGGACACGAAGGTCAGAGGTTTCCAGAG	4.01	3.24	3.9	0.797	2.29	3.07	1.17	1.73
TCATATAGGTAATACCGGTGAAAGTCGGCATCTA	-0.00712	0.24	0.212	1.35	0.935	0.246	0.113	-0.092
ATATGTAGGTTAGCTAGGGTCATTCAGACTAGGC	3.17	3.33	2.68	1.24	3.71	5	2.64	3.63
TGAATCAGGTTATAAGATCAGGGAACGTTGCAAA	-0.228	0.24	0.42	-0.671	0.358	0.505	-0.129	0.0493
TCTAGTAGATCAACAGGAGGTTAAGAAAGATCGA	0.413	0.662	0.244	0.766	0.901	0.727	-0.505	0.097

Sequence	PBM binding z-score [1]	PBM binding z-score [2]	PBM binding z-score [3]	PBM binding z-score [4]	PBM binding z-score [5]	PBM binding z-score [6]	PBM binding z-score [7]	PBM binding z-score [8]
ATCTCTAGGTAAAGATAGTTCACTGAATGCAAAT	1.54	1.1	1.18	0.234	0.828	1.31	0.149	1.13
TCTCGGAGGACACGAAAGGTCAGAGATCGACATC	4.63	5.05	5.73	1.17	4.6	3.87	1.53	1.12
ATTGAAAGGTCGACGAGGTGAGTATACACCGTTT	3.13	4.19	4.05	1.2	4.31	3.89	1.14	1.58
CATACAGGGTCAGCTAGGCCAGAGAAGGGACGGC	3.35	4.63	5.1	1.74	4.46	2.99	0.568	1.67
GTGACTGGGGCAAAGCAGGTTACCATAAGGTTGG	1.55	1.43	1.19	-0.205	0.875	3.35	0.631	0.275
CGAACTAGGTCAGAACATGACAGTGAAGGATGAT	1.74	2.34	2.89	0.671	1.33	1.24	0.0482	0.133
CGTCTAAGGTCAGAGAGGTCAGTGAATGCCGAGT	5.36	6.8	7.77	3.83	6.37	4.66	3.81	5.7
TCTAGTTGGTCACGGAGGTCACCCACGACGGGTA	4.51	4.85	5.06	0.865	5.13	3.66	2.82	2.79
TCGAGTAGCTTACCAATGGGGCATTCAGCTTTCT	-0.454	-0.745	-0.826	0.345	-0.307	-1.44	-0.855	-0.692
ATACCAAGGTGATCGTGGGGTCGTTGATACTAAC	1.69	2.14	0.593	0.817	2.34	3.15	1.93	2.92
GCACCAAGGTGAATAGGTCGTTGATGAGTAGGCG	1.77	2.42	1.1	0.00127	1.77	1.63	0.229	-0.0787
CCAGACAGGTGACAGGTAACTCAGTCTGGTACGC	0.331	0.209	0.537	-0.242	0.665	0.126	-0.089	-0.0347
TCTAGTTGGTCAAAAGTCACACACTCGAAATGCG	1.01	1.34	1.06	1.33	1.55	0.553	0.457	0.578
TCTTGTAGATCAAGCAGGTTAAGAAAGCCTGAGT	0.31	0.0826	-0.299	0.319	0.444	0.331	-0.339	0.113
AGTCAAAGTTCACTAAGTAACGTAAGATTCAGCT	3.31	4.63	5.16	4.1	3.9	1.55	-0.0534	3.4
CCAACGAGGGCATGAGTTGATAGCAAATGCCGAT	0.406	0.887	1.35	2.04	0.929	1.01	-0.114	1.2
ACTCGGAGGACAAAGGTCAAAGCTACGCCAGTGA	5.02	7.08	6.07	1.75	6.78	4.03	0.972	2.28
CAAACTAGCTCAAAGGTCAAAGTCGAGCCAACCA	4.79	6.22	5.63	1.66	7.07	3.53	0.75	2.62
CGAACTAGGTCAGAACAGGACAGAGAAGGATGAT	1.89	2.45	3.27	0.331	1.2	3.39	0.271	0.244
